Rows were chosen to be rich in hits. Some 2.2% of all compounds tested hit in one or more screens of this group.
Mito fusion act = blocks mitochondrial division or promotes mitochondrial fusion. AID 485298. Potency, µM (series often up to 46.1 µM), usual class: activators. S. cerevisiae fusion-defective mutant growth rescue, CellTiterGlo 48 h. 320,000 tested, 0.23% active; further: nearly all actives have a fitted effect of over 45% in size
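Compounds are tested for their ability to restore growth of mitochondrial fusion-defective yeast strains at non-permissive 37C in YPEG medium over 48 hours. Viability is quantified by luciferase luminescence.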
FUS yeast rescue = suppressors of FUS proteinopathy in yeast | Potency, µM (series often up to 76.6 µM), most hits filed as activators | S. cerevisiae FUS-expressing, growth rescue, OD600, 24 h | 390,000 tested, 0.24% active; further: nearly all actives have a fitted effect of over 55% in size
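Read-out: OD at 600 nm after 24hr at 30C, reporting rescue of FUS-induced yeast toxicity. Cells at OD 0.005 in galactose (2%) minimal medium; compounds tested in a dilution series; CP55940 titration from 92uM final as control.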
Abeta yeast res = compounds reversing amyloid beta toxicity in yeast. Potency, µM (highest dose often 46.1 µM), actives largely listed as activators. yeast expressing A-beta42, growth rescue, OD600, 48 h; response scale: 0% DMSO, 100% iron-clioquinol control. 410,000 tested, 0.063% active; further: nearly all actives have a fitted effect of over 55% in size
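Yeast A-beta toxicity model in growth medium with pinned compounds, 48 h at 30 C; growth read as absorbance at 600 nm. Normalized to FeCl3/clioquinol equimolar mix (positive) and DMSO (negative).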
aSyn rescue = rescues yeast growth from alpha-synuclein toxicity. Yeast expressing alpha-synuclein, growth rescue, BacTiter-Glo, 24 h. Potency, µM (series often up to 46.1 µM), actives largely listed as activators. 370,000 tested, 0.14% active; further: nearly all actives have a fitted effect of over 65% in size
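Screening used galactose-induced yeast with toxic alpha-synuclein levels, exposed to compound for 24 hr at 30 deg C. Cell growth, read with BacTiter-Glo luminescence, gave the measured signal.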
TDP-43 yeast inh = rescues yeast growth from TDP-43 toxicity | TDP-43 expressing yeast growth rescue, BacTiter-Glo, 24 h | Potency, µM (series often up to 46.1 µM), actives largely listed as activators | 410,000 tested, 1.8% active | AID 652104; further: nearly all actives have a fitted effect of over 50% in size
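Cell-based yeast growth screen: TDP-43 expression induced in galactose, inoculum OD600=0.02 after raffinose pregrowth to mid-log. Read-out BacTiter-Glo luminescence at 24 hr, 30 deg C; inhibition of toxicity seen as signal increase.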
A number is an active result; i = inactive; ? = inconclusive; nt = no result given; [ ] = dose if it differs, or a comment. The call rests on the fitted dose curve; in most records, active means well fitted curve in the direction sought with a large enough effect; inconclusive means small, poorly fitted or top-dose-only effect, or another doubt; inactive means no such curve, though single readings can be large; an effect the other way counts as inactive or inconclusive.

SMILES | Mito fusion act | FUS yeast rescue | Abeta yeast res | aSyn rescue | TDP-43 yeast inh
COc1ccc(C(=O)Nc2nc(-c3ccc(Br)cc3)ns2)cc1 | nt | i | i | nt | i
CCC(C)C(=O)Nc1nnc(CCc2ccccc2)s1 (configuration not stated) | i | i | ? | i | 20µM
O=C(CSc1ncccn1)NCc1ccc(F)cc1 | i | i | i | i | 16µM
CC(=O)NC1CCCCN(Cc2cccc(F)c2)C1=O (configuration not stated) | nt | i | nt | nt | nt
COc1ccc(CC(=O)O/N=C(\N)c2ccncc2)cc1 | i | i | i | i | i
Cc1ccnc2nc(C(=O)OCCOc3cccc(Br)c3)nn12 | i | i | ? | i | 15.8µM
CN(CC(=O)Nc1ccc(Cl)cc1)C(=O)c1sccc1-c1ccccc1 | i | i | ? | i | 22µM
Cc1cccc(Cn2cccc2CNS(=O)(=O)c2ccccc2F)c1 | nt | i | i | nt | 20µM
Cc1ccccc1Nc1nnc(SCC(=O)Nc2ccccc2[N+](=O)[O-])s1 | i | i | i | i | 15.8µM
CCCCCOC(=O)c1c(N)n(CCOC)c2nc3ccccc3nc12 | i | i | i | i | 18µM
c1ccc(-c2ccc(C3=Nn4c(nnc4-c4cccs4)SC3)cc2)cc1 | i | i | i | i | ?
Cc1ccccc1Cn1cnc2c([N+](=O)[O-])c(C)c(C)cc21 | i | i | i | i | 13µM
COc1ccc(OCCn2cc(C(=O)c3ccco3)c3ccccc32)cc1 | nt | i | ? | nt | 18µM
Cc1cccc(C(=O)Nc2ccc(N3CCN(c4ccc(F)cc4)CC3)c(C(=O)O)c2)c1 | nt | i | i | nt | i[9.22 µM]
CCOc1ccc(C(=O)Nc2ccc(-c3nc4ccccc4s3)c(C)c2)cc1OCC | nt | i | i | nt | i[9.22 µM]
CCCN(CCC)C(=O)CSc1c2c(nc3ccc(Cl)cc13)CCCC2 | nt | i | i | nt | 20µM
CCOC(=O)Cc1csc(NC(=O)c2ccc(Br)cc2)n1 | i | i | i | i | 13µM
CCOc1ccc(CNC(=O)Cn2nc(C)c3nn(-c4ccc(Cl)cc4)c(C)c3c2=O)cc1 | nt | i | i | nt | i
Cc1noc(C)c1C(=O)N1CCC1(C)C(=O)NS(=O)(=O)c1ccccc1C(F)(F)F (configuration not stated) | nt | i | i | i | i
N=C1SCC(=O)N1c1ncc(Cc2cccc(Cl)c2)s1 | i | i | i | i | 8.9µM
COc1ccccc1CCC(=O)NNC(=O)c1cccs1 | nt | i | i | i | i
Clc1ccc(OCc2nnc(-c3ccccc3Br)o2)cc1 | i | i | i | i | i
O=C(NCC1CCN(C(=O)c2c(F)c(F)c(F)c(F)c2F)CC1)c1c(F)c(F)c(F)c(F)c1F | i | nt | i | i | 13µM
CC(C)(C)C(=O)NC(=S)Nc1cc(C(F)(F)F)ccc1N1CCOCC1 | i | i | i | i | i
COc1ccc(-c2noc(N3CCC(C(=O)N(C)c4ccccc4)CC3)n2)cc1 | i | i | i | i | 16µM
SMILES | Mito fusion act | FUS yeast rescue | Abeta yeast res | aSyn rescue | TDP-43 yeast inh
CC(=O)c1ccc(NC(=O)CSc2cn(CC(=O)N3CCCCC3)c3ccccc23)cc1 | nt | i | i | nt | i
Cc1cc(/C=C/C(=O)O)c(C)n1-c1ccc(Cl)cc1 | i | i | i | 10µM | ?
O=C(NCCC1=CCCCC1)C1CCN(C(=O)N2CCOc3ccc(Cl)cc32)CC1 | nt | i | ? | nt | 28.2µM
COc1cccc(-c2sc3ccc(OC)cc3c2C#CCC(C)O)c1 (configuration not stated) | i | ? | i | i | 25µM
Cn1c(CO)c(-c2ccccc2)c2cc([N+](=O)[O-])ccc21 | i | i | i | i | 14.1µM
S=C1NCCc2ccc(Cl)cc2C1c1ccccc1 (configuration not stated) | i | i | i | ? | 14.1µM
Clc1ccc(-c2nc3c4cnn(-c5ccccc5Br)c4ncn3n2)c(Cl)c1 | nt | i | i | nt | ?
CCCN(CCC)C(=O)Cn1c(=O)n(-c2cccc(C)c2)c(=O)c2c1c1cc(OC)ccc1n2C | nt | ? | i | nt | i
CN/C=C1\C(=O)C(C)(C)Oc2ccc3ccc(=O)oc3c21 | i | i | i | i | i
CC(C)C(=O)N[C@H]1CCC2C3CC=C4C[C@@H](O)CC[C@]4(C)C3CC[C@@]21C (some centres not stated) | nt | i | i | i | i

Source: PubChem
